Experimental data taken from PubChem BioAssay AID463173 (ICCB-Longwood Screening Facility, Harvard Medical School, 2010).
About 4,300 (8.3%) of roughly 52,000 compounds were called active. The sample holds actives, similar compounds and a random draw of the others, so the mix is not that of the screen. No stated cut-off is given here; in the data, active means survival mostly below about 52% (no sharp cut-off); inactive means mostly above about 56%.

Each compound was assayed on DeltatarO mutant (assay: S. aureus survival, RN4220 and DeltatarO strains – OD600, teichoic acid synthesis inhibitors, primary screen (AID 463173)). Conditions: S. aureus RN4220 wild type/DeltatarO growth, OD600, 18 h, stronger effect = lower value, screened at 18.75 µg/mL (by protocol).
O=C(NC1CCCCCC1)C1CCN(C(=O)N2CCOc3ccccc32)CC1 was tested, and the survival was 76% (inactive). With COc1ccccc1Cc1nc2ccccc2nc1SCC(=O)N(C)c1ccc(F)cc1 the survival was 83% (inactive). For Cc1ccccc1CSc1nnc2[nH]c(=O)cc(C)n12, the survival was 84% (inactive). With CCN(Cc1ccccc1)Cc1c(O)ccc2c(=O)c(-c3ccccc3Cl)c(C(F)(F)F)oc12 the survival was 74% (inactive). Cc1ccc(-c2cc(-c3ccc4c(c3)NC(=O)CO4)nc3c2COc2ccc(C)cc2-3)cc1 was tested, and the survival was 96% (inactive). Cc1ccc(NC(=O)c2ccc(-c3cccc(Cl)c3C)o2)cc1 was tested, and the survival was 1% (active). Cn1c(=O)c2cc(C(=O)NCCCN3CCN(c4ccc(F)cc4)CC3)sc2c2ccccc21 was tested, and the survival was 70% (inactive). For Cc1ccc(C(=O)CSc2nc3cc(C(=O)NC4CCCC4)ccc3c(=O)n2CC2CCCO2)c(C)c1 (centres undefined), the survival was 91% (inactive). For CN(Cc1ccccc1)C(=O)CSc1nc(-c2ccc(F)cc2)cc(C(F)(F)F)n1, the survival was 31% (active). In the case of CCOC(=O)c1c(C)n(C2CCCCC2)c2ccc(OCC(N)=O)cc12, the survival is reported as 69% (inactive). In the case of COc1cc(CNC(=O)c2cnc3c(-c4cccc(C)c4)c(C)nn3c2C)cc(OC)c1OC, the survival is reported as 68% (inactive). In the case of Cc1cccc(N2CCN(C(=O)C3CCN(S(=O)(=O)c4cn(C)cn4)CC3)CC2)c1C, the survival is reported as 92% (inactive). In the case of CCn1c(C(=O)NCc2ccc(F)cc2)cc2oc3ccccc3c21, the survival is reported as 89% (inactive). For CCCOc1ccccc1C1Oc2nc(SC)nnc2-c2ccccc2N1C(C)=O (centres undefined), the survival was 82% (inactive). For CCOc1ccccc1C(=O)N1CCN(CCc2ccccn2)CC1, the survival was 67% (active). With Cc1nnc2c3ccccc3nc(Nc3cccc(O)c3)n12 the survival was 101% (inactive). In the case of COc1cc(C(=O)N2CCC(c3ccncc3)CC2)cc(OC)c1OC, the survival is reported as 88% (inactive). CC(C)c1ccc(N2C(=O)CS(=O)(=O)C23C(=O)N(Cc2cccc(F)c2)c2ccccc23)cc1 (centres undefined) was tested, and the survival was 69% (inactive). With CCOc1ccc(OCCOCCn2c(-c3ccc(Cl)cc3)nc3ccccc3c2=O)cc1 the survival was 26% (active). Cc1nn2c(=O)cc(COC(=O)c3ccc(NC(=O)c4cccc(Br)c4)cc3)nc2s1 was tested, and the survival was 97% (inactive). Cc1nn(C(C)C(=O)Nc2ccccc2C(F)(F)F)c(=O)c2c1sc1ccccc12 (centres undefined) was tested, and the survival was 107% (inactive). For CC(CNC(=O)c1ccc2nc(Cc3ccccc3)oc2c1)c1ccccc1 (centres undefined), the survival was 70% (inactive). COc1cccc(-c2nc3c(C#N)c[nH]n3c2NC2CCCCC2)c1 was tested, and the survival was 72% (inactive). For COc1ccc(-c2nc(Cn3c(SCc4ccccc4F)nc4cccnc43)c(C)o2)cc1, the survival was 69% (inactive). In the case of Cc1csc2nc(COC(=O)COc3ccccc3F)cc(=O)n12, the survival is reported as 64% (inactive). For CCCCN(C)CCNC(=O)C1CCN(c2nc3ccc(CC)cc3s2)CC1, the survival was 45% (inactive). In the case of CCCN1CCc2nc(N3CCN(CC)CC3)ncc2C1, the survival is reported as 72% (inactive). For O=C(NCCc1ccccc1Cl)c1ccc2c(c1)nc1n2CCCCC1, the survival was 80% (inactive). For O=C(NCC(c1cccnc1)N1CCc2ccccc21)c1cccc(Br)c1 (centres undefined), the survival was 41% (active). Cc1sc(N)nc1-c1cccs1 was tested, and the survival was 96% (inactive). In the case of COc1ccccc1NC(=O)c1cc2c(n(-c3ccc(C)cc3)c1=O)CC(C)(C)CC2=O, the survival is reported as 45% (active). With CCNC(=O)c1sc2ccccc2c1Cl the survival was 105% (inactive). CCS(=O)(=O)c1ccccc1C(=O)N(Cc1cccnc1)c1nc2cc(C)c(C)cc2s1 was tested, and the survival was 112% (inactive). For COc1ccc(CNC(=O)c2cnn3c(C)c(Cc4ccc(F)cc4)c(C)nc23)cc1, the survival was 80% (inactive). In the case of Cc1ccc(Nc2cc(C)nc3nc(Cc4ccc(Cl)cc4)nn23)cc1, the survival is reported as 52% (inactive). In the case of Cn1nc(C(=O)NCc2cccc(Cl)c2)c2c1-c1ccccc1SC2, the survival is reported as 74% (inactive). For O=C(NCc1cccc(Cl)c1)c1c2c(nc3ccccc13)C(=O)N(C1CCCCC1)C2, the survival was 144% (inactive). CCOCCn1ccc2c(OCC(=O)Nc3cccc(F)c3)cccc2c1=O was tested, and the survival was 91% (inactive). For O=C(COc1ccccc1)Nc1sc2c(c1C(=O)Nc1ccccc1Cl)CCCCC2, the survival was 56% (active). In the case of COc1ccc(-c2csc3nc(-c4ccccc4)oc(=O)c23)cc1OC, the survival is reported as 115% (inactive). With Fc1ccc(-n2cc(-c3ccccc3)c3c(NC4CCCCC4)ncnc32)cc1 the survival was 85% (inactive). In the case of CC(=O)ONC(=Nc1ccccc1C)c1nonc1N, the survival is reported as 101% (inactive). For CCOC(=O)C1CCCN(c2c(C(=O)c3ccccc3)cnc3ccc(F)cc23)C1 (centres undefined), the survival was 35% (active). In the case of CC(=O)c1c(C)oc2c1cc(NS(=O)(=O)c1ccc(C(C)(C)C)cc1)c1ccccc12, the survival is reported as 64% (inactive). With Cc1ccc(-c2noc(CNC(=O)c3ccc(C(C)(C)C)cc3)n2)cc1 the survival was 79% (inactive). Cc1ccc2oc(=O)n(Cc3ccccc3Cl)c2c1 was tested, and the survival was -3% (active). For CCN1CCN(c2oc(/C=C/c3cc(OC)c(OC)c(OC)c3)nc2C#N)CC1, the survival was 72% (inactive). For CCN1CCN(c2ccc(NC(=O)COc3ccccc3)cc2)CC1, the survival was 106% (inactive). In the case of Cc1ccc2c(CNCCc3ccccc3)c(C(=O)O)n(Cc3ccccc3C)c2c1, the survival is reported as 6% (active). O=C(NCCc1ccccc1)c1cc(Sc2ccc(F)cc2F)nc2ccccc12 was tested, and the survival was 98% (inactive). With O=C(NCc1ccco1)C(Sc1ccccc1)c1ccccc1 (centres undefined) the survival was 101% (inactive). In the case of Cc1nc2ccn(Cc3cccs3)c(=O)c2cc1C(=O)N1CCN(c2ccccc2)CC1, the survival is reported as 83% (inactive). CCCCCOc1ccc(NC(=O)Cn2c(-c3cncs3)nc3ccccc32)cc1 was tested, and the survival was 86% (inactive). CCc1ccc(-c2nc3cc(NC(=O)c4cc5ccccc5cc4OC)ccc3o2)cc1 was tested, and the survival was 11% (active). In the case of COc1ccc(C(C)C)cc1S(=O)(=O)NCCc1c(C)[nH]c2ccc(C)cc12, the survival is reported as 84% (inactive). With Cc1ccc(NS(=O)(=O)c2c(C(=O)N3CCC(C)CC3)c(C)n(C)c2C)cc1Cl the survival was 126% (inactive). In the case of O=C1/C(=C/c2ccccc2O)CC/C1=C\c1ccccc1O, the survival is reported as 55% (active). With COCCNC(=O)CSc1nc(-c2ccccc2)[nH]c1-c1ccc(OC)cc1 the survival was 80% (inactive). For CC(NC(=O)c1cc2ccccn2n1)c1ccccc1 (centres undefined), the survival was 75% (inactive). With COc1cccc(CNC(=O)CCc2nnc3n(CC(C)C)c(=O)c4ccccc4n23)c1 the survival was 85% (inactive). In the case of CCCCSCCCNC(=O)c1cn(C)c2ccc(S(=O)(=O)N3CCCCCC3)cc2c1=O, the survival is reported as 63% (inactive). Cn1cc(CN(C(=O)Nc2ccc(Cl)c(Cl)c2)C2CCCCC2)c2ccccc21 was tested, and the survival was 51% (inactive). In the case of COc1ccc(CCC(=O)NCc2ccc3c(c2)CCN3C(=O)c2cccc(C)c2)cc1, the survival is reported as 76% (inactive). In the case of Cc1ccc(Sc2c(C)nn(C(=O)c3ccc(Cl)cc3)c2C)cc1, the survival is reported as 19% (active). COc1cccc(C(=O)Nc2ccc3oc(-c4ccc5ccccc5c4)nc3c2)c1 was tested, and the survival was 55% (inactive). For CCn1c(C(=O)Nc2c(C)cccc2C)cc2sc(Cl)cc21, the survival was 60% (active). In the case of O=C(c1ccco1)n1nc(-c2ccccc2)nc1NCc1ccc(F)cc1, the survival is reported as 65% (inactive). COC(=O)c1ccc(Cn2nnc3sc4c(c3c2=O)CCCC4)cc1 was tested, and the survival was 74% (inactive). In the case of COc1cccc(Cc2nc3ccccc3nc2SCC(=O)N2CCCCC2C)c1 (centres undefined), the survival is reported as 79% (inactive). For CC(=O)c1ccc(NC(=O)C2CCC(CNS(=O)(=O)c3ccc4c(c3)CCCC(=O)N4)CC2)cc1 (centres undefined), the survival was 73% (inactive). For CCOC(=O)N1CCN(C(=O)c2c(C)nn(-c3cccc(C)c3)c2-n2cccc2)CC1, the survival was 20% (active). For Cc1c(NC(=O)C(C)(C)Oc2ccc(Cl)cc2)cccc1-c1nc2ncccc2o1, the survival was 19% (active). CC(C)NC(=O)C1CCC(Cn2c(=O)c3sccc3n(CC(=O)Nc3ccccc3)c2=O)CC1 (centres undefined) was tested, and the survival was 74% (inactive). With Cc1ccc(C)c(CN2C(=O)c3ccccc3Sc3ccc(C(=O)NCc4ccco4)cc32)c1 the survival was 17% (active). CCC(=O)N1CCc2cc(Br)cc(S(=O)(=O)NCCc3cccc(C)c3)c21 was tested, and the survival was 102% (inactive). For O=C(O)Cc1ccc(NC2(c3ccccc3)C(=O)c3ccccc3C2=O)cc1, the survival was 73% (inactive). COc1ccc(CC(=O)NCc2ccc3c(c2)CCN3C(=O)c2ccc(C)cc2)cc1OC was tested, and the survival was 99% (inactive). Cc1ccc(CNc2ccc(-c3nc(-c4ccco4)no3)cc2[N+](=O)[O-])cc1 was tested, and the survival was 53% (inactive). In the case of CC1CCN(S(=O)(=O)c2cc(C(=O)NCc3ccc(N(C)C)cc3)n(C)c2)CC1, the survival is reported as 93% (inactive). In the case of COc1ccc(NC(=O)CCCn2c(=O)c3cccn3c3cccnc32)cc1Cl, the survival is reported as 87% (inactive). With COc1ccc(C(=O)Nc2ccc(-c3cc4ccccc4oc3=O)c(C)c2)cc1OC the survival was 69% (inactive). CCn1ccc2c(OCC(=O)Nc3ccccc3C(F)(F)F)cccc2c1=O was tested, and the survival was 85% (inactive). In the case of CCCc1nnc(NC(=O)c2cc(=O)c3ccccc3o2)s1, the survival is reported as 63% (inactive). In the case of CCc1ccc(NC(=O)C2CCC(CNS(=O)(=O)c3cccs3)CC2)cc1 (centres undefined), the survival is reported as 94% (inactive). Cc1cccc(OCC(=O)Nc2ccc3c(c2)N(C)C(=O)c2ccccc2S3)c1 was tested, and the survival was 73% (inactive). With CC(C)Oc1ccccc1-c1nc(SCC(=O)c2ccc(F)cc2)n[nH]1 the survival was 40% (active). For Cc1ccc(Cc2nc3ccccc3nc2SCC(=O)NCCc2ccccc2)cc1, the survival was 67% (inactive). CN(C(=O)c1cc2c(=O)oc3ccccc3c2s1)c1ccc(F)cc1 was tested, and the survival was 60% (inactive). In the case of CCOc1ccccc1NC(=O)C(C)Sc1cc(-c2ccccc2)nc(C)n1 (centres undefined), the survival is reported as 59% (inactive).
